According to article PMC4336329 (PLoS ONE, 2015):
In all, about 310,000 compounds went through this assay and about 14,000 (4.5%) showed an effect of 50% or more. The effect is printed as a negative number. For the sample, strong results were picked, then their nearest neighbours and some compounds at random.

These molecules were tested against human ether-à-go-go-related gene (hERG) potassium channel (human, UniProt Q12809) (assay: primary screen, population patch clamp on CHO cells stably expressing hERG; higher = less effect of the substance).
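Further: peak tail current of the secondary pulse compared with the same well before compound.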

Chain of human ether-à-go-go-related gene (hERG) potassium channel (Q12809 whole entry, looked up): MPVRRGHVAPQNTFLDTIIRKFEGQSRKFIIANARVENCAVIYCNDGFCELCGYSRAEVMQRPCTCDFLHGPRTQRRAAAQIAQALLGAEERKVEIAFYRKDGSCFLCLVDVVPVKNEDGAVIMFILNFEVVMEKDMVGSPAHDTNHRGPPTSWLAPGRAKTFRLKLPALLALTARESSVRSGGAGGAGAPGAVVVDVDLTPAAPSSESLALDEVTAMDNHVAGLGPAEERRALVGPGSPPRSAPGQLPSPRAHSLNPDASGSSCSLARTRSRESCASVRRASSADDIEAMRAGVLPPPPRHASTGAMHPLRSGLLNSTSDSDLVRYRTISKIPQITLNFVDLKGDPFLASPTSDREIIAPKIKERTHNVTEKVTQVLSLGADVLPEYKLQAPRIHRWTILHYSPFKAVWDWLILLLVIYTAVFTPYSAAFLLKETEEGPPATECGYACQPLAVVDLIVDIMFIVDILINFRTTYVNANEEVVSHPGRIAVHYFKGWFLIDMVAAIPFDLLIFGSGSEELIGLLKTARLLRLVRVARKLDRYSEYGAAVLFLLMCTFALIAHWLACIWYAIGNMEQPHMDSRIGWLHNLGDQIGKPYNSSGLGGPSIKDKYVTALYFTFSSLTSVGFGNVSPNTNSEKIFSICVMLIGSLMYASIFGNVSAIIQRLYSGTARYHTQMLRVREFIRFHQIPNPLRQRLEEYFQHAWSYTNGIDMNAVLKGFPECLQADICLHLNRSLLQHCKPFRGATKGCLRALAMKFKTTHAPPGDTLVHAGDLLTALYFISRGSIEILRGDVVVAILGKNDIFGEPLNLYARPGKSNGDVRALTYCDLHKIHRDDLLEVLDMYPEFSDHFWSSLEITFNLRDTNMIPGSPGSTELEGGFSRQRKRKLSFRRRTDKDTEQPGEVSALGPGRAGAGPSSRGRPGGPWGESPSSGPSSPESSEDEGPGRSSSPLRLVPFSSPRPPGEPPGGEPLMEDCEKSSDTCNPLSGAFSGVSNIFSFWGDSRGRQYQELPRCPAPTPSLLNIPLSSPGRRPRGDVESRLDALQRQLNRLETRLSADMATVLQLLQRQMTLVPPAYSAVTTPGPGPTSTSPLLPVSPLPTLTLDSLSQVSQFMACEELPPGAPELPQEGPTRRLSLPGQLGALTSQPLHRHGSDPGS

Point of comparison: `COc1ccc(N2C(=O)CSC2c2ccc([N+](=O)[O-])cc2)cc1` (centres unmarked), “hERG current change (%, negative = inhibition) at 10uM” value -37.3%. Against it:
- CCCCN(C(=O)NC(=O)Nc1cc(C)ccc1C)S(C)(=O)=O — higher, 17.9%
- CNC(=O)COC(=O)CCC(=O)c1ccc(Cl)cc1 — higher, 7.45%
- Cc1noc(C)c1COc1ccc(C(=O)Nc2ncccc2O)cc1 — higher, 11.5%
- Cc1ccc(C(=O)NCC2CCCO2)cc1[N+](=O)[O-] (centres unmarked) — higher, 4.29%
- Cc1cc(C=C2C(=O)c3ccccc3C2=O)c(C)n1-c1ccccc1 — higher, 7.13%
- C[C@H](NC(=O)OCc1ccccc1)C(=O)NNC(=O)[C@H](Cc1ccccc1)NC(=O)OC(C)(C)C — higher, 31.2%
- O=C1N(c2cccc(Cl)c2)C(c2cccnc2)N2CCCN12 (centres unmarked) — higher, -4.39%
- CC1(C)C[C@@H]2C[C@@](C)(CN2C(=O)c2ccccc2)C1 — higher, 11.3%
- CC1(C)CC2CC(C)(CN2C(=O)c2ccccc2)C1 (centres unmarked) — higher, 8.08%
- CC1(C)CC2CC(C)(CN2C(=O)c2ccc([N+](=O)[O-])cc2)C1 (centres unmarked) — lower, -62.4%
- Cc1ccc(C(=O)N2CCN(C(=O)c3ccccc3)C2c2ccc(N(C)C)cc2)cc1 (centres unmarked) — lower, -50.8%
- O=C(c1ccccc1)N1CCN(C(=O)c2ccccc2)C1c1ccccc1 — higher, 4.53%
- COc1ccc(C2N(C(=O)c3ccccc3)CCN2C(=O)c2ccc(C)cc2)cc1 (centres unmarked) — higher, -24.9%
- COc1ccc(C2SCCN2C(=O)c2ccc([N+](=O)[O-])cc2)cc1 (centres unmarked) — lower, -70%
- COc1ccccc1C1SCCN1C(=O)c1ccc([N+](=O)[O-])cc1 (centres unmarked) — lower, -38.7%
- O=C(C1CCN(S(=O)(=O)c2ccccc2)CC1)N1CCC1 — higher, 12.3%
- Cc1[nH]n(-c2ccccc2)c(=O)c1C=Nc1cnc2ccccc2c1 — higher, -8.67%
- O=C(c1cccs1)c1ccc(-c2cccs2)s1 — higher, 1.57%
- CN(C)CCSc1nc(-c2ccccc2)nc2c1CCC2 — lower, -61.3%
- CSc1nc(-c2ccccc2)nc2c1COC(C)(C)C2 — higher, 5.03%
- CN(C)CCCSc1nc(-c2ccccc2)nc2c1CCC2 — lower, -50.3%
- CN(C)CCSc1nc(-c2ccccc2)nc2c1COC(C)(C)C2 — lower, -69.1%
- O=C(O)CSc1nc(-c2ccccc2)nc2c1CCCC2 — higher, 12.8%
- NC(=O)CSc1nc(-c2ccccc2)nc2c1CCCC2 — higher, 5.92%
- CCSc1nc(-c2ccccc2)nc2c1CCCC2 — higher, 7.26%
- CN(C)C(=O)CSc1nc(-c2ccccc2)nc2c1CCCC2 — higher, -5.09%
- CC1(C)Cc2nc(-c3ccccc3)nc(SCC(O)CO)c2CO1 (centres unmarked) — higher, -15.8%
- OCC(O)CSc1nc(-c2ccccc2)nc2c1CCC2 (centres unmarked) — higher, 2.22%
- CN(C)CCSc1nc(-c2ccccc2)nc2c1CCCC2 — lower, -51.3%
- OCCSc1nc(-c2ccccc2)nc2c1CCC2 — higher, -12%
- O=C(NCC(c1cccs1)N1CCOCC1)C1CCN(S(=O)(=O)c2c(Cl)cccc2Cl)CC1 (centres unmarked) — higher, -27.3%
- COc1ccc(C2C3CCCCC3(O)CCN2C(=O)c2cccs2)cc1 (centres unmarked) — higher, 5.52%
- CC(C)(C)C(=O)Nc1nnc(SCC(=O)NC2CCCCC2)s1 — higher, 2.34%
- COc1ccc(S(=O)(=O)N2CCC(C(=O)NCCN3CCOCC3)CC2)cc1 — higher, 14.2%
- CC1=NN(c2ccccc2)C(=O)C1/C=C1\C(=O)NC(=O)N(c2cc(C)cc(C)c2)C1=O (centres unmarked) — higher, 6.47%
- Cc1sc2nc(CSCC(=O)Nc3c(F)cccc3F)[nH]c(=O)c2c1C — higher, 7.01%
- CC(C)CNc1nnnc2c1sc1nc(N3CCOCC3)c3c(c12)CC(C)(C)SC3 — higher, -20.8%
- Cc1ccc(Sc2ccc(S(=O)(=O)Nc3ccc(CC(=O)O)cc3)cc2)cc1C — higher, 3.13%
- COc1ccccc1NS(=O)(=O)c1cccc(C(=O)NCC2(N(C)C)CCCCC2)c1 — higher, -22.2%
- CCN(c1ccccc1)S(=O)(=O)c1ccc(C(=O)Nc2ccncc2)cc1 — lower, -68.7%
- COc1cc(C(=O)NCC2(N(C)C)CCCCC2)ccc1OCc1ccccc1 — lower, -59.7%
- CN(c1ccccc1)S(=O)(=O)c1ccc(C(=O)Nc2ccncc2)cc1 — higher, -9.83%
- CCN(c1ccccc1)S(=O)(=O)c1ccc(C(=O)NCCc2ccc(S(N)(=O)=O)cc2)cc1 — higher, 5.49%
- CN(C)C1(CNC(=O)c2cccc(S(=O)(=O)NCc3ccccc3)c2)CCCCC1 — lower, -49.5%
- COc1ccccc1NS(=O)(=O)c1ccc(C(=O)NCC2(N(C)C)CCCCC2)cc1 — higher, 3.78%
- CNC(=O)c1ccc(OCc2ccccc2)c(OC)c1 — higher, 3.11%
- CCN(c1ccccc1)S(=O)(=O)c1ccc(C(=O)Nc2ccccn2)cc1 — higher, -8.37%
- CCN(c1ccccc1)S(=O)(=O)c1cccc(C(=O)NCC2(N(C)C)CCCCC2)c1 — lower, -60.5%
- COc1ccc(C(=O)NCC(=O)NCC2(N(C)C)CCCCC2)cc1OC — higher, 3.45%
